# Data from the supplement of paper PMC9801561.
# ± gives the standard deviation of the averaged measurements.
# Key:
# [1] = tested on: Escherichia coli Nissle 1917; assay: area under OmniLog respiration curve over 48 h (OmniLog units x h); higher = more growth / nutrient utilisation; extreme values may be limits of the assay; settings: incubation: 48 h, 37 °C
# [2] = tested on: Escherichia coli Nissle 1917; assay: DuctApe activity index of respiration/growth curve (0 no growth to 9 maximum) (index 0-9); higher = more growth / nutrient utilisation, active = 3 or more; extreme values may be limits of the assay; settings: incubation: 48 h, 37 °C
# [3] = nutrient role: C-Source, amino acid
# [4] = nutrient role: sole nitrogen source (pyruvate carbon)
# [5] = nutrient role: C-Source, carbohydrate
# [6] = nutrient role: C-Source, carboxylic acid
# [7] = nutrient role: sole sulfur source (pyruvate carbon)
# [8] = nutrient role: sole phosphorus source (pyruvate carbon)
# 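Wherever DuctApe activity index of respiration/growth curve (0 no growth to 9 maximum) is given: biolog PM4 phosphorus and sulfur plates, tetrazolium violet dye reduction read in the OmniLog every 15 min, kinetic curves scored by DuctApe, each plate run in triplicate.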
structure (smiles),measurement,setting,value
N[C@H](CC(=O)O)C(=O)O [D-Aspartic acid],area under OmniLog respiration curve,[1]; [3],48 ± 53
same,area under OmniLog respiration curve,[1]; [4],4.72
same,DuctApe activity index,[2]; [3],0.667 (inactive)
same,DuctApe activity index,[2]; [4],0 (inactive)
OC[C@@H](O)[C@H](O)[C@@H](O)CO [Xylitol],area under OmniLog respiration curve,[1]; [5],4.72
same,DuctApe activity index,[2]; [5],0 (inactive)
O=C(O)CCC(=O)C(=O)O [a-Ketoglutaric acid],area under OmniLog respiration curve,[1]; [6],5770 ± 360
same,DuctApe activity index,[2]; [6],6.67 (active)
NCCS(=O)(=O)O [Taurine],area under OmniLog respiration curve,[1]; [7],7830 ± 160
same,DuctApe activity index,[2]; [7],8 (active)
O=C(O)Cc1cccc(O)c1 [m-Hydroxyphenyl Acetic acid],area under OmniLog respiration curve,[1]; [6],114 ± 120
same,DuctApe activity index,[2]; [6],0.667 (inactive)
CC1OC(O)C(O)C(O)C1O [L-Fucose],area under OmniLog respiration curve,[1]; [5],7650 ± 700
same,DuctApe activity index,[2]; [5],7.67 (active)
Cc1cn([C@H]2C[C@H](O)[C@@H](COP(=O)(O)O)O2)c(=O)[nH]c1=O [Thymidine 5`-Monophosphate],area under OmniLog respiration curve,[1]; [8],8850 ± 380
same,DuctApe activity index,[2]; [8],8.67 (active)
CC(C)[C@@H](N)C(=O)O [D-Valine],area under OmniLog respiration curve,[1]; [4],469 ± 470
same,DuctApe activity index,[2]; [4],0.667 (inactive)
N[C@@H](CSCSC[C@H](N)C(=O)O)C(=O)O [L-Djenkolic acid],area under OmniLog respiration curve,[1]; [7],7730 ± 190
same,DuctApe activity index,[2]; [7],8 (active)
N[C@@H](CS(=O)O)C(=O)O [L-Cysteine Sulfinic acid],area under OmniLog respiration curve,[1]; [7],7460 ± 360
same,DuctApe activity index,[2]; [7],7.67 (active)
Nc1ccc(S(=O)(=O)O)cc1 [p-Aminobenzene Sulfonic acid],area under OmniLog respiration curve,[1]; [7],550 ± 470
same,DuctApe activity index,[2]; [7],0 (inactive)
CS(=O)(=O)CC[C@H](N)C(=O)O [L-Methionine Sulfone],area under OmniLog respiration curve,[1]; [7],31.6 ± 21
same,DuctApe activity index,[2]; [7],0 (inactive)
O=C(O)[C@@H](O)[C@@H](O)[C@H](O)[C@@H](O)C(=O)O [D-Saccharic acid],area under OmniLog respiration curve,[1]; [6],9150 ± 780
same,DuctApe activity index,[2]; [6],8.67 (active)
OC[C@H]1O[C@@H](O[C@@H]2[C@@H](CO)OC(O)(CO)[C@H]2O)[C@H](O)[C@@H](O)[C@H]1O (mixture of isomers) [Lactulose],area under OmniLog respiration curve,[1]; [5],8170 ± 840
same,DuctApe activity index,[2]; [5],8 (active)
Cc1cn([C@H]2C[C@H](OP(=O)(O)O)[C@@H](CO)O2)c(=O)[nH]c1=O [Thymidine 3`-Monophosphate],area under OmniLog respiration curve,[1]; [8],8940 ± 450
same,DuctApe activity index,[2]; [8],8.67 (active)
CO[C@H]1O[C@H](CO)[C@@H](O)[C@H](O)[C@H]1O [a-Methyl-D-Glucoside],area under OmniLog respiration curve,[1]; [5],4.72
same,DuctApe activity index,[2]; [5],0 (inactive)
O=C(O)c1ccccc1O [2-Hydroxybenzoic acid],area under OmniLog respiration curve,[1]; [6],4.72
same,DuctApe activity index,[2]; [6],0 (inactive)
CCCCCN [N-Amylamine],area under OmniLog respiration curve,[1]; [4],12.9 ± 14
same,DuctApe activity index,[2]; [4],0 (inactive)
O=C(O)[C@H](O)[C@@H](O)[C@H](O)[C@H](O)CO[C@H]1O[C@H](CO)[C@H](O)[C@H](O)[C@H]1O [Melibionic acid],area under OmniLog respiration curve,[1]; [5],6790 ± 140
same,DuctApe activity index,[2]; [5],7 (active)
OC1OC[C@@H](O)[C@@H](O)[C@@H]1O (stereo partly drawn) [D-Arabinose],area under OmniLog respiration curve,[1]; [5],2440 ± 230
same,DuctApe activity index,[2]; [5],4 (active)
O=P(O)(O)O[C@H]1[C@H](OP(=O)(O)O)[C@@H](OP(=O)(O)O)[C@H](OP(=O)(O)O)[C@@H](OP(=O)(O)O)[C@H]1OP(=O)(O)O [Inositol Hexaphosphate],area under OmniLog respiration curve,[1]; [8],8630 ± 520
same,DuctApe activity index,[2]; [8],8.67 (active)
N[C@@H]1C(O)O[C@H](CO)[C@@H](O)[C@@H]1O (stereo partly drawn) [D-Mannosamine],area under OmniLog respiration curve,[1]; [4],1020 ± 700
same,DuctApe activity index,[2]; [4],1.67 (inactive)
NC=O [Formamide],area under OmniLog respiration curve,[1]; [4],38.4 ± 58
same,DuctApe activity index,[2]; [4],0 (inactive)
CO[C@@H]1O[C@H](C(=O)O)[C@@H](O)[C@H](O)[C@H]1O [b-Methyl-D-Glucuronic acid],area under OmniLog respiration curve,[1]; [6],6620 ± 580
same,DuctApe activity index,[2]; [6],7.33 (active)
CCCCCC(=O)O [Caproic acid],area under OmniLog respiration curve,[1]; [6],4.72
same,DuctApe activity index,[2]; [6],0 (inactive)
COC(=O)CCC(=O)O [Mono-Methylsuccinate],area under OmniLog respiration curve,[1]; [6],1170 ± 950
same,DuctApe activity index,[2]; [6],1.33 (inactive)
CO[C@@H]1OC[C@@H](O)[C@H](O)[C@H]1O [b-Methyl-D-Xyloside],area under OmniLog respiration curve,[1]; [5],4.72
same,DuctApe activity index,[2]; [5],0 (inactive)
O=C(O)[C@@H](O)[C@H](O)C(=O)O [D-Tartaric acid],area under OmniLog respiration curve,[1]; [6],8.46 ± 6.5
same,DuctApe activity index,[2]; [6],0 (inactive)
OC1OC[C@@H](O)[C@H](O)[C@H]1O (stereo partly drawn) [D-Xylose],area under OmniLog respiration curve,[1]; [5],9160 ± 580
same,DuctApe activity index,[2]; [5],8.67 (active)
O=C(O)CP(=O)(O)O [Phosphono Acetic acid],area under OmniLog respiration curve,[1]; [8],143 ± 120
same,DuctApe activity index,[2]; [8],1.33 (inactive)
"C[N+](C)(C)CC(O)CC(=O)[O-] (racemic) [D,L-Carnitine]",area under OmniLog respiration curve,[1]; [6],5.03 ± 0.54
same,DuctApe activity index,[2]; [6],0 (inactive)
N[C@H]1C(O)O[C@H](CO)[C@H](O)[C@@H]1O (stereo partly drawn) [D-Galactosamine],area under OmniLog respiration curve,[1]; [4],11.2 ± 11
same,DuctApe activity index,[2]; [4],0 (inactive)
O=CC(=O)O [Glyoxylic acid],area under OmniLog respiration curve,[1]; [6],5490 ± 480
same,DuctApe activity index,[2]; [6],7 (active)
N[C@@H](C(=O)O)[C@@H](O)[C@H](O)[C@H](O)CO [D-Glucosaminic acid],area under OmniLog respiration curve,[1]; [6],1010 ± 670
same,DuctApe activity index,[2]; [6],2 (inactive)
N[C@@H](Cc1ccc(O)cc1)C(=O)O [L-Tyrosine],area under OmniLog respiration curve,[1]; [4],1110 ± 450
same,DuctApe activity index,[2]; [4],2.33 (inactive)
N[C@@H](Cc1c[nH]c2ccccc12)C(=O)O [L-Tryptophan],area under OmniLog respiration curve,[1]; [4],3670 ± 1500
same,DuctApe activity index,[2]; [4],4.67 (active)
CC[C@H](O)C(=O)O [a-Hydroxybutyric acid],area under OmniLog respiration curve,[1]; [6],2930 ± 240
same,DuctApe activity index,[2]; [6],4 (active)
O=C(O)[C@H]1OC(O)[C@H](O)[C@@H](O)[C@@H]1O (stereo partly drawn) [D-Glucuronic acid],area under OmniLog respiration curve,[1]; [6],10000 ± 950
same,DuctApe activity index,[2]; [6],9 (active)
OC[C@H]1O[C@H](OC[C@H]2O[C@H](O[C@]3(CO)O[C@H](CO)[C@@H](O)[C@@H]3O)[C@H](O)[C@@H](O)[C@@H]2O)[C@H](O)[C@@H](O)[C@H]1O [D-Raffinose],area under OmniLog respiration curve,[1]; [5],6090 ± 450
same,DuctApe activity index,[2]; [5],7 (active)
O=C[C@H](O)[C@H](O)[C@@H](O)CO [L-Lyxose],area under OmniLog respiration curve,[1]; [5],2670 ± 880
same,DuctApe activity index,[2]; [5],4.33 (active)
O=C(CO)[C@@H](O)[C@H](O)[C@@H](O)C(=O)O [5-Keto-D-Gluconic acid],area under OmniLog respiration curve,[1]; [6],118 ± 140
same,DuctApe activity index,[2]; [6],0 (inactive)
